Source: PubChem BioAssay AID449762 (Southern Research Specialized Biocontainment Screening …, 2010)
Screen size: about 330,000 compounds; about 1,900 (0.58%) were called active. About 4% were inconclusive and are not listed. Only a sample is shown. Entries with a potency or affinity are not part of this list. Unmarked numbers belong to inactive results. Cut-off read from the data, not from the text of the source: inconclusive = inhibition above about 70% without an active follow-up result; inactive = below that.

assay: M. tuberculosis growth inhibition, HTS (AID 449762);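 note: bacterial growth assessed after seven days of incubation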; conditions: M. tuberculosis H37Rv growth inhibition, 7H9 media; at 25 µM; stronger effect = higher value

SMILES | inhibition [%]
O=C1CCC(C(=O)N(Cc2cccs2)C2(C(=O)NC3CCCCC3)CCCCC2)N1 (centres undefined) | 1.48
O=C1C=C(c2ccc(Oc3ccccc3)cc2)C[C@@H](c2ccc(F)cc2)C1 | 24.8
CCOc1ccc(OCCCC(=O)Nc2cc(Cl)ccc2-n2cncn2)cc1 | 9.23
N#CC(C#N)=C1CCc2ccccc2N1 | -3.11
CCCCOC(=O)/C(=C\c1ccc([N+](=O)[O-])o1)NC(=O)c1ccccc1 | -4.98
O=C(NCCO)/C(=C\c1ccc([N+](=O)[O-])o1)NC(=O)c1ccccc1 | 59
COc1ccc(C2C(C(=O)Nc3ccccn3)=C(C)Nc3ncnn32)c(OC)c1 (centres undefined) | -4.42
COc1ccc(OC)c(-c2csc(NC(=O)CSc3ccccc3)n2)c1 | -4.32
COc1ccc(CC(=O)Nc2ccc(S(=O)(=O)Nc3onc(C)c3C)cc2)cc1OC | 5.55
COc1ccc(C2NN=C(c3c[nH]c4ccccc34)C2O)cc1 (centres undefined) | 4.48
COc1ccc(NC(=O)COC(=O)CCCc2c[nH]c3ccccc23)cc1 | 37.6
O=C(COC(=O)c1ccc2c(c1)C(=O)N(CCc1ccccc1)C2=O)Nc1ccc(OC(F)F)cc1 | -2.61
CCC(CO)(C(=O)OC1C[N+]2(C)CCC1CC2)c1ccccc1 (centres undefined) | -13.2
CCOC(=O)N1CCN(Cc2ccc(O)c3ncccc23)CC1 | 55.4
OCCN1CCN(Cc2cc(Cl)c3cccnc3c2O)CC1 | 6.31
CC(=O)Nc1ccc(S(=O)(=O)NCCc2c[nH]c3ccc(C)cc23)cc1 | 0.51
COc1ccc(OCCCCN(C)Cc2ccccc2)cc1 | 13.7
COc1ccc(CNC(=O)[C@@H]2CC=C[C@@H]3CCN(Cc4ccc(Cl)c(Cl)c4)C(=O)[C@@H]32)cc1 | 18.4
O=C(NNC(=S)Nc1ccccc1)c1ccncc1 | 7.24
COc1cccc(C2c3[nH]c4ccccc4c3CCN2Cc2cccn2-c2ncccn2)c1 (centres undefined) | 2.06
CCOc1ccc(C2c3[nH]c4ccccc4c3CCN2Cc2cccn2-c2ncccn2)cc1 (centres undefined) | 67.7
Cc1ccc(CNC(=O)CSCc2cccc(F)c2)cc1 | 12.3
CNC(=S)N/N=C/c1c(C)nn(-c2ccc(F)cc2)c1Cl | 6.49

SMILES | inhibition [%]
CC1=C(C)CC(C(=O)Nc2nccs2)C(C(=O)O)C1 (centres undefined) | -4.95
S=c1nccc(-c2ccc3c(c2)CCO3)[nH]1 | 3.97
S=c1nccc(-c2ccc(Cl)cc2)[nH]1 | 54.5
COc1ccc(C2C(C#N)=C(N)Oc3cc(C)n(Cc4ccncc4)c(=O)c32)cc1 (centres undefined) | -7.68
O=C(CCn1cnc2ccccc2c1=O)Nc1ccc2c(c1)OCCO2 | -3.32
CCN(CC)c1ccc2c(C)c(Cl)c(=O)oc2c1 | -3.19
CCN(CC)c1ccc2c(Cl)cc(=O)oc2c1 | 5.83
Cc1nc(C)c(C(=O)OCC(=O)NCc2ccccc2Cl)s1 | 3.01
CCOC(=O)c1cnc2ccc(OCC)cc2c1N1CCN(C)CC1 | 4.95
CCOC(=O)c1cnc2ccc(OCC)cc2c1N1CCN(c2ccccc2OC)CC1 | 63.7
C=CCN(CC(=O)NCc1ccccc1)C(=O)c1csnn1 | -1.06
O=C(O)C1CC=CCC1C(=O)NCCCN1CCCC1=O (centres undefined) | -30.3
O=[N+]([O-])c1ccc(-[n+]2c(-c3ccccc3)cc(-c3ccccc3)cc2-c2ccccc2)cc1 | 8.42
O=C([O-])c1ccc(-[n+]2c(-c3ccccc3)cc(-c3ccccc3)cc2-c2ccccc2)cc1 | 55.9
Cc1ccc(-c2cc(-c3ccc(C)cc3)[n+](-c3ccc(C(=O)O)cc3)c(-c3ccc(C)cc3)c2)cc1 | 6.26
O=C(O)c1ccc(-[n+]2c(-c3ccccc3)cc(-c3ccccc3)cc2-c2ccccc2)cc1 | -13.1
O=[N+]([O-])c1ccc2nc(-[n+]3c(-c4ccccc4)cc(-c4ccccc4)cc3-c3ccccc3)[nH]c2c1 | 27.2
Cc1ccc(-c2cc(-c3ccccc3)cc(-c3ccccc3)[n+]2-c2ccc(C(=O)O)cc2)cc1 | -6.06
CC(C)(C)OC(=O)[C@H](Cc1ccccc1)NC(=O)c1nc[nH]c1C(=O)N[C@@H](CCCCN)C(=O)OC(C)(C)C | -1.19
CC(Cc1ccco1)NC(=O)c1ccc(C(F)(F)F)cc1 (centres undefined) | 4.71
COc1ccc(Cl)cc1NC(=O)NCCN1CCNC1=O | 0.11
COc1ccc(/C(N)=N/OC(=O)CCCc2ccccc2)cc1OC | 14.8
O=C(O)c1cccc(NC(=O)c2cc(S(=O)(=O)N3CCOCC3)cs2)c1 | -7.54

SMILES | inhibition [%]
CCOC(=O)N1CCC(N(CCN(C)C)C(=S)Nc2ccccc2OCC)CC1 | 7.57
CC1CCC(NCc2ccco2)CC1 (centres undefined) | -0.39
CCC1=C(OC(=O)N(CC)CC)N2C(=O)OC(=NCCc3c[nH]c4ccccc34)[C@]2(Cc2ccccc2)[C@H]2C1=CC[C@H]1C(=O)N(C)C(=O)[C@H]12 | 68.8
CCC1=C(OC(=O)N(CC)CC)N2C(=O)OC(=NCCc3c[nH]c4ccccc34)[C@]2(Cc2ccccc2)[C@H]2C1=CC[C@H]1C(=O)N(CC)C(=O)[C@H]12 | -7.04
O=C(NCC1CCCO1)C(=O)N/N=C/c1c(F)cccc1Cl (centres undefined) | 5.59
NC(N)=Nc1nc2ccccc2o1 | 4.74
CCCCN(C(=O)c1cnccn1)c1c(N)n(CCC)c(=O)[nH]c1=O | -6.33
N#Cc1ccc(OCC(O)CN2CCN(CC(O)COc3ccc(C#N)cc3)CC2)cc1 (centres undefined) | -5.84
CCC(=O)c1ccc(OCC(O)CN2CCN(c3ccccn3)CC2)cc1 (centres undefined) | 4.67
OC(CN1CCN(c2ncc(C(F)(F)F)cc2Cl)CC1)c1ccccc1 (centres undefined) | 32.4
CCC(=O)c1ccc(OCC(O)CN2CCN(c3ccc(F)cc3)CC2)cc1 (centres undefined) | -1.98
O=[N+]([O-])c1cc([N+](=O)[O-])c(Oc2cc(F)ccc2F)cc1NN1CCCCC1 | 5.39
O=C(NCCc1ccccc1)C(=O)c1cn(CC(=O)N2CCCC2)c2ccccc12 | -0.08
COc1cc(NC(=O)c2cccnc2SC)cc(OC)c1OC | -4.5
Cc1cccc(NC(=O)c2nc[nH]c2C(=O)N(C)Cc2ccccc2)c1 | 27.5
COc1cc(OC)cc(C(=O)N[C@H](C(=O)NC23CC4CC(CC(C4)C2)C3)C(C)C)c1 | -8.25
CCCCCN(C(=O)CCC(=O)OCCOc1cccc(C)c1)c1c(N)n(CCCC)c(=O)[nH]c1=O | 44.3
CCOc1cc(Cl)c(NC(C)=O)cc1OCC | -1.54
CCOc1cc(NC(=S)Nc2ccc(Cl)cc2)c(OCC)cc1NC(C)=O | -3.61
CC(=O)c1cccc(NC(=O)C(C)OC(=O)c2ccc(Br)o2)c1 (centres undefined) | 4.17
CCOC(=O)C1CCN(c2cc3c(cc2NC(=O)c2ccccc2F)n(C)c(=O)n3C)CC1 | 4.71
CCOC(=O)C1CCN(c2cc3c(cc2NC(=O)c2ccccc2)n(C)c(=O)n3C)CC1 | -3.19
CCc1ccc(NC(=O)C2C3C=CC(C4CC34)C2C(=O)O)cc1 (centres undefined) | 4.87

SMILES | inhibition [%]
CCCCCc1ccc(CC(=O)O)cc1 | -9.58
CCCCCCNC(=O)C(=O)NCCc1ccc(Cl)cc1 | -8.55
NS(=O)(=O)c1cc(C(=O)OC2CCOC2=O)ccc1Cl (centres undefined) | -0.59
N/C(=N\OC(=O)c1ccc2c(c1)OCO2)c1ccc([N+](=O)[O-])cc1 | 0.35
CS(=O)(=O)O/N=C1\CCCCC1c1ccc([N+](=O)[O-])cc1[N+](=O)[O-] (centres undefined) | 11.2
CCN(CC)CCNc1ncnc2c1sc1nc(N3CCOCC3)c3c(c12)CCCC3 | 13.5
COc1ncnc2c1sc1nc(-c3ccccc3)c3c(c12)CCCC3 | 2.95
Cc1nc(-c2c(C(=O)NNC(=O)Nc3c(C)cccc3C)noc2C)cs1 | -5.09
COc1ccc(OC)c(C(=O)NC2CC(C)(C)Cc3c2cnn3-c2ccccc2)c1 (centres undefined) | 12.2
CC(C)CC(=O)Nc1cccc(NC(=O)c2ccccc2Cl)c1 | 0.24
COc1ccc(CSc2nc3ccccc3c(=O)[nH]2)cc1F | 2.06
Cn1cc(C=C2C(=O)NC(=O)NC2=O)c2ccccc21 | -7.12
COc1ccc(N2C(=O)NC(=O)/C(=C\c3cn(C)c4ccccc34)C2=O)cc1 | 3.04
COC(=O)c1ccc(C(c2c(N)n(CC(C)C)c(=O)[nH]c2=O)N2CCN(c3ccccc3)CC2)cc1 (centres undefined) | 7.1
CCOC(=O)CC(=O)CSc1nnc2c(n1)[nH]c1ccccc12 | 7.32
COc1ccc(C2CC(c3c(Cl)cccc3Cl)n3nc(N)nc3N2)cc1 (centres undefined) | -4.95
Cc1cc(C)nc(NC(=S)NC(=O)c2ccccc2)n1 | -0.74
O=C(C1CCC(CNc2c(N3CCCCC3)c(=O)c2=O)CC1)N1CCCC1 (centres undefined) | -1.43
CC1CCN(C(=O)C2CCC(CNc3c(N4CCCCC4)c(=O)c3=O)CC2)CC1 (centres undefined) | -6.49
CC(=O)NCC1CCCN(C(=O)c2ccc(OC3CCN(Cc4ccccn4)CC3)cc2)C1 (centres undefined) | 8.85
